# Compound activity from PubChem BioAssay.
# Only some compounds are listed: those with a hit (about 7.9% of all), similar ones and a draw of the others.
# MCF10A rereplic = inducers of DNA re-replication in MCF 10A breast cells. MCF 10A DNA re-replication, Hoechst nuclear intensity, 48 h. Potency, µM (doses to about 46.1 µM), without a hit: at the top dose activity, positive = re-replication, usual class: activators. 350,000 tested, 2.9% active; further: % of control where 0% means no effect; nearly all actives have a fitted effect of over 50% in size
# SW480 rereplic = DNA re-replication induction in SW480 cells. SW480 DNA re-replication, Hoechst DNA content imaging, 48 h. Potency, µM (top dose mostly 46.1 µM), for the others: at the highest dose re-replication activation, hits mostly activators. 340,000 tested, 1.8% active; further: % of control where 0% means no effect; nearly all actives have a fitted effect of over 55% in size
#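 Hoechst fluorescence of nuclei (405 nm excitation, 500-530 nm emission) measured by plate-scanning imager after 48 hr compound exposure at 37 C; re-replication scored as increased number of nuclei with elevated intensity.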
# KB-V1 MDR tox = kills drug-selected multidrug resistant KB-V1 cells. 400,000 tested, 3.4% active. Potency, µM (top dose mostly 46.1 µM), most hits filed as cytotoxic. KB-V1 MDR cells viability, CellTiter-Glo, 72 h; further: on the % scale 0 is the no-effect control and ±100 the full control effect; nearly all actives have a fitted effect of over 60% in size
#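 qHTS viability screen in drug-selected KB-V1 MDR cells: 72 h compound treatment at 37 degrees C, ATP luminescence end point.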
# KB-3-1 cytotox = kills parental KB-3-1 adenocarcinoma cells; KB-3-1 viability, CellTiter-Glo ATP luminescence, 72 h; Potency, µM (titrated, usually from 46.1 µM), actives largely listed as cytotoxic; 400,000 tested, 1.4% active; further: on the % scale 0 is the no-effect control and ±100 the full control effect; nearly all actives have a fitted effect of over 60% in size
#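 KB-3-1 parental drug-naive adenocarcinoma cells in DMEM/10% FBS, incubated 72 h at 37 C with pin-transferred compounds across a concentration series. Viability by CellTiter-Glo luminescence; concentration-response curves fitted after normalization.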
# HT1080NT lethal = kills 2HG-producing HT-1080-NT fibrosarcoma cells; AID 686970; Potency, µM (highest dose often 46.1 µM), inactives show at the highest dose activity, negative = less viability, usual class: cytotoxic; HT-1080-NT fibrosarcoma viability, CellTiter-Glo ATP luminescence, 48 h; 360,000 tested, 1.6% active;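 further: NT is the 2HG producing partner of a matched IDH1 knockdown line; 0% = DMSO-treated cells and -100% = media-only wells without cells; nearly all actives have a fitted effect of over 55% in size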
#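 Viability by CellTiter-Glo luminescence after 48 h compound exposure at 37C of HT-1080-NT cells (750/well, RPMI, 5% FBS). % activity scaled between DMSO wells and medium-only wells, then curve-fitted and categorized by curve class.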
# HT1080 IDH1KD tx = HT-1080 IDH1 knockdown cell toxicity (counter line); HT-1080 IDH1 knockdown viability, ATP luminescence, 48 h; Potency, µM (highest dose often 46.1 µM), inactives show at the highest dose activity, negative = toxicity, hits mostly cytotoxic; 360,000 tested, 2% active;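 further: 0% = DMSO wells and -100% = cell-free medium wells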
#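 CellTiter-Glo luminescence after 48 h compound exposure at 37 degrees C of IDH1-knockdown HT-1080 cells in 5% FBS RPMI. %Activity scaled between DMSO wells and cell-free media wells, with curves fitted and assigned curve classes.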
# Active calls of the source: *; i = inactive; ? = inconclusive; · = not tested or not shown. The call rests on the fitted dose curve; in most records, active means well fitted curve in the direction sought with a large enough effect; inconclusive means small, poorly fitted or top-dose-only effect, or another doubt; inactive means no such curve, though single readings can be large; an effect the other way counts as inactive or inconclusive. Potency means the concentration at half of the fitted maximal effect.
SMILES,MCF10A rereplic,SW480 rereplic,KB-V1 MDR tox,KB-3-1 cytotox,HT1080NT lethal,HT1080 IDH1KD tx
CCOc1ccc(N2C(=O)CC(Sc3nnnn3-c3ccccc3)C2=O)cc1 (stereo not given),?,16µM*,i,i,-28%,15µM*
COc1cc(-c2nc(-c3ccccc3)c(-c3cccs3)[nH]2)cc(OC)c1O,?,-4%,21µM*,?,-2%,-2%
Cc1nc2ccccc2c(=O)n1NC(=O)c1c(O)c2c(n(CC(C)C)c1=O)CCCC2,?,?,?,?,20µM*,?
O=C(COc1ccc(Cl)cc1)Nc1nc(-c2cccs2)cs1,13µM*,-2%,i,i,-1%,-11%
CC1=NNC(=O)/C1=C\c1cn(-c2ccccc2)nc1-c1ccc(Cl)cc1,3.7µM*,12µM*,16µM*,26µM*,7.3µM*,5.8µM*
CCOc1ccc(-n2ccnc2SCC(=O)Nc2cc(C)on2)cc1,-2%,3%,15µM*,i,1%,-9%
Fc1ccc2[nH]c3c(NCc4ccco4)ncnc3c2c1,·,·,i,?,·,·
COc1ccc(/C=N/Nc2nc(-c3cccc(S(=O)(=O)N4CCCC4)c3)cs2)c(OC)c1,?,14%,2.6µM*,18µM*,-15%,-1%
Cc1ccc(NC(=O)C2CCN(S(C)(=O)=O)CC2)c(C)c1,4.1µM*,-42%,i,i,-9%,-7%
COc1ccc(C=O)cc1Cn1c(C)cc(C)c(C#N)c1=O,?,?,i,?,18%,7%
NC(=O)c1ccsc1NC(=O)c1ccc(S(=O)(=O)N2CCCc3ccccc32)cc1,?,?,?,23µM*,-19%,-20%
O=C(Nc1cccc(Cl)c1)c1ccccc1,-7%,-58%,i,i,8%,13%
COc1ccc(/C=C/C(=O)NCc2cccnc2)cc1,-4%,-3%,i,i,21%,7%
CN(Cc1ccccc1)C(=O)c1[nH]cnc1C(=O)Nc1nccs1,?,-8%,i,i,12%,7%
Cc1cc(C)c(C#N)c(SCC(=O)Nc2ccccc2C#N)n1,·,·,?,i,·,·
CN(C)CCCN(C(=O)c1ccc(N2C(=O)CCC2=O)cc1)c1nc2c(F)cccc2s1,11%,5%,i,i,3%,0%
CC(O)(P(=O)(O)O)P(=O)(O)O,-4%,6%,i,i,?,12%
Cc1onc(-c2c(F)cccc2Cl)c1C(=O)OCC(=O)NC(N)=O,0%,-1%,?,?,-16%,-11%
CCOC(=O)/C(C#N)=C/c1cc2ccccc2nc1Cl,3%,?,i,i,-8%,?
COc1ccc(CN(C)C(=O)C(Cc2ccccc2)NC(=O)c2ccccc2)cc1F (stereo not given),?,?,?,?,-14%,-25%
O=C(C[C@@H]1C/C=C\C[C@H](Cc2ccc(F)cc2)C(=O)OC[C@@H](Cc2c[nH]c3ccccc23)NC1=O)NCCO,?,-14%,i,i,2%,6%
O=C(N/N=C(\CC(=O)c1cccs1)C(F)(F)F)c1ccncc1,?,7.3µM*,?,i,-16%,?
CC1(C)CC(=O)C2=C(C1)OC(N)=C(C#N)C21C(=O)N2CCCc3cccc1c32 (stereo not given),4%,-2%,i,i,12%,0%
Cc1cc(C)n2nc(SCc3nnc(-c4ccccc4Br)o3)nc2n1,0%,-14%,13µM*,i,0%,4%
COc1cccc(-c2ccc(NC(=O)C3CCCN(CCCn4nc(C)cc4C)C3)cc2)c1 (stereo not given),?,21µM*,i,?,?,?
